# Source: PubChem
# Shown are actives, neighbours in structure and some others; about 2.3% of the full set was active somewhere.
# CHO-K1 Ca antag: nonselective inhibitor or artifact in parental CHO-K1 cells. ATP-induced calcium, Fluo-8 fluorescence. inhibition, % at 3 µM. hit rate 0.6% among 360,000. AID 602250;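 active = inhibition above a per-plate cutoff, the plate's mean sample inhibition plus 3 SD, cut at about 24% in these data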;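 also: 0% = DMSO plus EC80 ATP and 100% = DMSO alone without ATP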
# M1 ag: human M1 muscarinic receptor agonism; P11229; CHO-K1 hM1, Fluo-8 calcium fluorescence, agonist mode; 0% DMSO, 100% acetylcholine EC100; activation, % at 3 µM; hit rate 0.33% among 360,000;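 active = activation above the run's mean compound activation plus 3 SD, cut at about 16% in these data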;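 also: peak over basal fluorescence ratio within a 140 s kinetic read after compound addition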
# Target sequence (P11229 whole entry, looked up): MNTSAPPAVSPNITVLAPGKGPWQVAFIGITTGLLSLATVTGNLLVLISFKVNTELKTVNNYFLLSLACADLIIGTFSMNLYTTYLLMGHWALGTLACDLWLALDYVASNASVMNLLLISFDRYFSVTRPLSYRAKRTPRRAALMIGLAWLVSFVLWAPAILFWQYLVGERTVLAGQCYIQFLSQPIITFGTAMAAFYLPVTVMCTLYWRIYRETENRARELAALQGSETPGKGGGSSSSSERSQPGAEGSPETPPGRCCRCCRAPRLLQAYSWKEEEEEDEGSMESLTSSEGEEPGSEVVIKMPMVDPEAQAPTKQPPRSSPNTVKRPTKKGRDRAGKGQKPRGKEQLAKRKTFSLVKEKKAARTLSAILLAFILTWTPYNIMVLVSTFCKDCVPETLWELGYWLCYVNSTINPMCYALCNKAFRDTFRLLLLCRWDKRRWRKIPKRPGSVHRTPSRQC
# CHRM1 antagonist: blocks human M1 muscarinic receptor | hit rate 1.3% among 360,000 | CHO-K1 hM1, Fluo-8 calcium fluorescence, ACh EC80 antagonist | inhibition, % at 3 µM;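 active = percent inhibition above its own plate's cutoff, namely the mean of that plate's compound wells plus 3 SD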;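 also: peak over basal fluorescence ratio during 140 s after agonist addition; 0% = ACh EC80 plus DMSO and 100% = DMSO alone without agonist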
# M1 PAM: positive allosteric modulators of human M1 muscarinic receptor; P11229; CHO-K1 hM1, Fluo-8 calcium fluorescence, ACh EC20; 0% = ACh EC20, 100% = maximal ACh; activation, % at 3 µM; hit rate 0.088% among 360,000; AID 588819; in the data active = activation above about 19%, passing the limit was not always enough
# M1 ag parental: counter-screen for M1 agonists: effect in parental CHO-K1 cells | Fluo-8 calcium fluorescence; scaled to maximal ATP response, vehicle zero | activation, % at 3 µM | hit rate 0.48% among 360,000 | AID 602248; in the data active = activation above about 15%;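 also: untransfected CHO-K1 host cells lacking M1 receptor as counterscreen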
# CHO-K1 Ca PAM: nonselective activator or artifact in parental CHO-K1 calcium assay; ATP EC20, Fluo-8 calcium fluorescence; 0% at ATP EC20, 100% at ATP max; hit rate 0.02% among 360,000; activation, % at 3 µM;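 active = activation above the run cutoff, the mean activation of all test compounds plus 3 SD, cut at about 40% in these data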;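 also: peak over basal fluorescence ratio in a 140 s read after ATP addition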
# * = called active by the depositor; nt = no result shown.
SMILES,CHO-K1 Ca antag,M1 ag,CHRM1 antagonist,M1 PAM,M1 ag parental,CHO-K1 Ca PAM
Clc1ccc(C(CCN2CCCC2)Cc2ccccc2)cc1 (stereo unspecified),-7,-11,84*,-35,2,4
CCOC(=O)C1CCCN(C(=O)Cn2nc(C)n3c(cc4c(OC)cccc43)c2=O)C1 (stereo unspecified),-9,21*,4,-3,0,10
OCc1cccc(-c2csc(C(O)c3ccco3)n2)c1 (stereo unspecified),-6,-1,-15,12,1,17
CC(=O)Nc1sc2c(c1C(c1ccccc1Cl)N1CCN(CCO)CC1)CCCC2 (stereo unspecified),2,-8,45*,-26,1,14
Cc1cc(-n2cccn2)ccc1CN1CCN(C2CCCC2)C(CCO)C1 (stereo unspecified),6,-4,100*,-20,0,-13
O=C(NCc1ccccc1Cl)c1ccc2c(=O)n(CCCN3CCCC3=O)c(=S)[nH]c2c1,30*,-2,1,9,-1,-8
C=C1C(=O)[C@]23C[C@H]1CCC2[C@@]1(C)C(C[C@@H]3O)[C@](C)(C(=O)O)C[C@H](O)[C@@H]1O (stereo partly specified),4,-2,-5,8,1,14
C[C@@H]1CN([C@H](C)CO)C(=O)CCCn2nncc2CO[C@H]1CN(C)Cc1ccc(-c2ccccc2)cc1,10,-11,-1,-6,0,-11
COc1ccccc1CN1C2CCCC1CC(NC(=O)/C=C/c1ccccc1)C2 (stereo unspecified),-15,-13,62*,-32,1,20
c1ccc(Oc2cc(-c3ccccc3)nc(-c3ccccc3)n2)cc1,3,-2,9,26*,0,-7
CC(=O)Nc1ccc(CN2CCCC(C(=O)c3ccc(C(F)(F)F)cc3)C2)cc1 (stereo unspecified),-15,-16,51*,-38,3,18
CCOC(=O)[C@]12CCC=C1N(Cc1cccc3ccccc13)C(=O)[C@H](CC(=O)NCC1CCCCC1)C2,-12,nt,nt,nt,0,9
Cc1ccc(Nc2nc(NCc3ccccc3)nc3ccsc23)c(C)c1,18,16,55*,-24,2,-11
CN1C(=O)c2cccc3c(Cl)ccc(c23)C1=O,-20,-4,-4,-2,0,18
CSc1ccc(Cn2c(C)c(C(=O)NCc3ccc4c(c3)OCO4)sc2=O)cc1,-7,-4,-8,1,4,21
Cc1sc(NC(=O)CSC2=NCCS2)nc1-c1ccccc1,1,-4,-24,-2,0,6
CCCCCCNc1c([N+](=O)[O-])c(=O)sc2ccccc12,1,-2,42*,-19,8,-7
CN1OC[C@@H]2CN(Cc3ccccc3)[C@H](c3ccc(-n4ccnc4)cc3)C[C@@H]21,0,-10,-13,14,1,20
CC1(C(=O)NS(=O)(=O)c2ccccc2Cl)CCN1C(=O)CCC1CCCC1 (stereo unspecified),9,-4,-7,2,5,6
CC1CC(C)CN(CCOCCSc2ccccc2)C1 (stereo unspecified),6,-7,1,-18,1,9
O=S1(=O)CC(N2CCCCC2)CN1Cc1cn(Cc2ccc(C(F)(F)F)cc2)nn1 (stereo unspecified),-11,nt,nt,nt,2,2
Cc1ccc(S(=O)(=O)N2CCC(C(=O)O)CC2)cc1C(=O)O,2,0,-21,3,0,13
C=CCN(c1ccccc1OC)S(=O)(=O)c1cccc(C(=O)NCC(c2ccc(OC)cc2)N2CCCC2)c1 (stereo unspecified),-13,-9,34*,-24,1,-2
CC(C)N1CCCC(C)(C(=O)Nc2ccccc2)C1 (stereo unspecified),-10,-3,4,2,1,14
CCOC(=O)C1=CCC(c2ccccc2Cl)N(S(=O)(=O)c2ccc(C)cc2)C1 (stereo unspecified),12,-8,20,-13,0,-4
CC(NC(=O)Nc1ccc([N+](=O)[O-])cc1)C(c1ccccc1)N1CCOCC1 (stereo unspecified),-2,26*,2,-1,49*,4
